In the library only some 21% were active in any assay of this set; here they are far more common.
TDP1 cell CPT = growth inhibition of DT40 Tdp1-/-;hTDP1 cells with camptothecin (screen for TDP1 inhibitors); chicken DT40 Tdp1-/-;hTDP1 cells + 20 nM CPT, ATP luminescence, 48 h; Potency, µM (top dose mostly 46.2 µM), for inactives: at the highest dose activity change, negative = growth inhibition, usual class: inhibitors; 420,000 tested, 12% active; AID 686979; note: potency is the fitted concentration of half-maximal effect; % is set by controls: 0 for no effect and ±100 for the full control effect; nearly all actives have a fitted effect of over 55% in size
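Cell growth measured by CellTiter-Glo luminescence after a minimum 48 h, 37 C compound exposure with 20 nM CPT in Tdp1-knockout DT40 cells stably expressing hTDP1, seeded 400/well; qHTS titration format.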
DRD3 antagonist = D3 dopamine receptor (human) antagonism. P35462. 360,000 tested, 2.5% active. max response, negative = inhibition, %. D3R cells, DiscoveRx beta-arrestin luminescence, antagonist mode; active compounds read low; in the data active = max response below about -50%; inconclusive = no clear call, values can overlap the other calls; note: % is set by controls: 0 for no effect and ±100 for the full control effect
Target sequence (P35462 whole entry, looked up): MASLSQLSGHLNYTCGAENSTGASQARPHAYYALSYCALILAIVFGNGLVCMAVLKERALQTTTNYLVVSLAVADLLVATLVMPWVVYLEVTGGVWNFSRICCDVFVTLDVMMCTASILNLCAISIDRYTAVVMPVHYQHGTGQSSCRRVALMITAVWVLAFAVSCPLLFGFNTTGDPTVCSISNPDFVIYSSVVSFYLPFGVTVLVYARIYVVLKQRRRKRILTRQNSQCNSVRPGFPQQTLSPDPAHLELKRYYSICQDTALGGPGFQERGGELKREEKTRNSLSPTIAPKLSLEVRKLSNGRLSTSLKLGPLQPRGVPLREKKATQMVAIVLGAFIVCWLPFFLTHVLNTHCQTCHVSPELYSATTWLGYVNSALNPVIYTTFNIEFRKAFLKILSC
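Cells plated overnight at 1500 cells/well, then exposed to library compounds with dopamine controls for 90 minutes at 37 degrees C. DiscoveRx reagent added for 30–60 minutes at room temperature; luminescence read, quantitative HTS format.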
DT40 TDP1 no CPT = qHTS for Inhibitors of human tyrosyl-DNA phosphodiesterase 1 (TDP1): qHTS in cells in absence of CPT; Potency, µM (top dose mostly 46.2 µM), for inactives: top-dose activity change, negative = growth inhibition, usual class: inhibitors; 420,000 tested, 15% active; DT40 Tdp1-/- hTDP1 cells, no CPT, ATP luminescence, 48 h; note: potency is the fitted concentration of half-maximal effect; % is set by controls: 0 for no effect and ±100 for the full control effect; nearly all actives have a fitted effect of over 55% in size
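Luminescent ATP content (CellTiter-Glo) served as the growth readout. Knockout chicken DT40 cells expressing human TDP1 were exposed to compounds without camptothecin for a minimum 48 hr at 37 °C.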
D3 ag = agonists of human D3 dopamine receptor; AID 652048; P35462; max activation, %; 410,000 tested, 0.58% active; D3R DiscoveRx beta-arrestin cells, luminescence, 90 min; in the data active = max activation above about 30%; note: 0% is about no effect
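Agonist mode: compounds and dopamine controls were applied to plated cells for 90 min at 37 degrees C after an overnight attachment at 1500 cells/well. Luminescent read-out followed 30 - 60 minutes at room temperature with DiscoveRx detection reagent.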
IL-1B inflam inh = inflammasome signaling inhibition, IL-1 beta readout; THP-1 LPS/ATP IL-1B secretion, AlphaLISA, 16 h; active compounds read low; activity change, % at 57.5 µM; 360,000 tested, 4.7% active; in the data active = activity change below about -50%; inconclusive = mostly about -30% to -49%; note: % is set by controls: 0 for no effect and ±100 for the full control effect
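THP-1 cells pretreated 1 hr with compounds (up to 57.5 uM final), then stimulated with LPS (250 ng/mL final) plus ATP (1.25 mM final); secreted IL-1B measured by AlphaLISA after 16 hr, decreased signal indicating inhibition.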
ClpP mod = qHTS Assay for Activators of ClpP; ATP-dependent Clp protease proteolytic subunit (Bacillus subtilis (strain 168)), P80244; purified B. subtilis ClpP, FRET peptide cleavage, 20 min; Potency, µM (top dose mostly 57.5 µM), inactives show at the top dose activity change, negative = active; 340,000 tested, 1.9% active; active = well fitted falling curve with a large enough effect; inconclusive = small, poorly fitted or top-dose-only effect; inactive = no such curve, though single readings can be large or run the other way; note: potency is the fitted concentration of half-maximal effect; the source files actives as falling curves though it sought activators and does not explain the sign; nearly all actives have a fitted effect of over 65% in size
Target sequence (P80244 whole entry, looked up): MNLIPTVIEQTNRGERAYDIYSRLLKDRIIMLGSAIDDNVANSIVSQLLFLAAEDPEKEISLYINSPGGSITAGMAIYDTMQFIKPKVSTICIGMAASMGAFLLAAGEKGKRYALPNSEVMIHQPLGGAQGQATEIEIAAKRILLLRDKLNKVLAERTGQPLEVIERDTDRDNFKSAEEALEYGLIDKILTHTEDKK
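Buffer: 100 mM Tris/HCl pH8, 100 mM KCl, 0.05% low protease BSA, 2.5% glycerol, 0.01% Tween-20. ClpP 10 microg/mL final; 20 min RT; delta FRET normalized to ADEP and DMSO controls.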
* = called active by the depositor; ? = inconclusive; / = no result given; ! = a repeat was not active; [ ] = another dose, or the depositor's remark. Unless noted, calls come from the whole dose curve; as a rule, active = well fitted inhibition curve with a large enough effect; inconclusive = small, poorly fitted or top-dose-only effect; inactive = flat fitted curve, though single readings scatter.

SMILES	TDP1 cell CPT	DRD3 antagonist	DT40 TDP1 no CPT	D3 ag	IL-1B inflam inh	ClpP mod
CC(=O)NCC(N)C(=O)c1ccc(C)cc1 (stereo unspecified)	?	/	16µM*	/	/	-1%
CC(OC(=O)c1cn(C)c2ccccc12)C(=O)N1CCCC1 (stereo unspecified)	12%	-4	-3%	3	19	-3%
Cc1cc(=O)oc2c(C)c(OCC(=O)N3CCN(Cc4ccccc4)CC3)ccc12	3%	11	?	-12	-4	/
CCCOP(=O)(OCCC)C(NC(=O)c1cc(OC)c(OC)c(OC)c1)c1ccccc1 (stereo unspecified)	-24%	10	?	-3	0	/
C[C@H]1COC(=O)[C@@H](Cc2ccc(F)cc2)CC/C=C/C[C@H](CC(=O)N(CCO)Cc2ccccc2)C(=O)N1	16µM*	33	16µM*	-12	-28	-3%
CCN(CC)C(=O)c1ccc(NC(=O)CN2CCc3cc(OC)c(OC)cc3C2)cc1	5%	-21	-9%	-22	-5	-1%
COc1ccc(C(=O)C2CCCN(Cc3cnc(C)s3)C2)cc1OC (stereo unspecified)	7%	17	-23%	0	0	/
Cc1[nH]c2ccccc2c1CN1CCCCC1	1.6µM*	-20	3.7µM*	-11	-11	?
C[C@@H]1O[C@@H](O[C@H]2C[C@@H](O)[C@]3(CO)[C@H]4[C@H](O)C[C@]5(C)[C@@H](C6COC(=O)C6)CC[C@]5(O)[C@@H]4CC[C@]3(O)C2)[C@H](O)[C@H](O)[C@H]1O (stereo partly specified)	-9%	0	?	-15	0	0%
CCC1=Nc2cc(C(=O)N3CCC4(CC3)OCCO4)ccc2Sc2ccc(Br)cc21	?	-8	?	1	-20	1%
CC(=O)OC1N=C(c2ccccc2Cl)c2cc(Br)ccc2NC1=O (stereo unspecified)	?	0	?	13	-71*	/
O=P1(N(CCCl)CCCl)NCCCO1 (stereo unspecified)	-2%	7	3%	7	-2	1%
O=[N+]([O-])c1c(Cl)c(Cl)c(Cl)c(Cl)c1Cl	-2%	-4	?	2	-21	/
Cc1ccc(S(=O)(=O)Nc2ccc3ncccc3c2[N+](=O)[O-])cc1	-5%	0	?	-17	-7	1%
C[S+](CC[C@H](N)C(=O)O)C[C@H]1O[C@@H](n2cnc3c(N)ncnc32)[C@H](O)[C@@H]1O (stereo partly specified)	?	-10	?	1	-1	-2%
O=C1NC[C@H](CCCCN2C[C@H](Cc3ccccc3)N(CCC3CCCCC3)C(=O)C2=O)N(CCC2CCCCC2)C1=O	?	0	?	-3	?	0%
CCOc1ccc(NC2=NCCCS2)cc1	11%	6	-17%	15	-15	/
C#CCOS(=O)OC1CCCCC1Oc1ccc(C(C)(C)C)cc1 (stereo unspecified)	-26%	/	-24%	/	/	/
CNC(=O)N(C)c1ccc(C(O)(C(=O)OC)C(F)(F)F)cc1 (stereo unspecified)	11%	22	-7%	2	25	-1%
COC(=O)C1=C(c2cccc(C#N)c2)C[C@@H]2CC[C@H]1N2C(=O)N1CCOCC1	-19%	-10	?	7	18	3%
CCCOC(C(=O)OC1CCN(C)CC1)(c1ccccc1)c1ccccc1	21µM*	/	12µM*	-20	/	/
CC(Oc1ccccc1)C(=O)Nc1ccc(C(=O)OCc2cc(=O)n3nc(C4CC4)sc3n2)cc1 (stereo unspecified)	?	/	?	4	/	-28%
CCn1cc(CN(C)S(=O)(=O)c2ccc3ccccc3c2)c(C)n1	5.2µM*	11	5.8µM*	0	8	2%
CCN(CC)Cc1c[nH]c2ccccc12	10µM*	?	16µM*	-2	-25	-30%
Cc1cccc(-n2c(-c3ccco3)nc3ccccc3c2=O)c1C	8.2µM*	-1	16µM*	5	-7	/
SMILES	TDP1 cell CPT	DRD3 antagonist	DT40 TDP1 no CPT	D3 ag	IL-1B inflam inh	ClpP mod
CCCCn1c(N)c(C(=O)NCc2cccs2)c2nc3ccccc3nc21	-18%	-17	?	7	-58*	25µM*
N[C@H](CP(=O)(O)O)C(=O)O	21%	/	-3%	/	/	/
O=C1NC2NC(=O)N([N+](=O)[O-])C2N1 (stereo unspecified)	20%	1	5%	1	-4	-1%
COc1ccc(S(=O)(=O)N2Cc3ccccc3-n3nncc3C2)cc1	16µM*	18	15µM*	2	33	2%
Cn1c(O)c(C=NCCN2CCNCC2)c(=O)[nH]c1=O	23%	-7	-9%	12	4	1%
COc1ccccc1-c1nc2c(c(SCc3cccc(Cl)c3)n1)Cc1c(CO)cnc(C)c1O2	9.2µM*	/	18µM*	-1	/	-4%
CN1CCN(c2csc3ccc(F)cc3c2=O)CC1	5%	/	-3%	2	/	-16%
CC(OC(=O)c1cn(C)c2ccccc12)C(=O)N(C)c1ccccc1 (stereo unspecified)	-3%	11	?	-4	-26	-3%
COOCC1(C(=O)OC)C[C@H](c2ccc(OC)cc2)N(Cc2ccccc2OC)[C@@H]1c1ccccc1C (stereo partly specified)	?	6	?	1	8	-1%
Cc1ccc(CC(=O)N2CCN(C)CC2)cc1	1%	6	16%	7	0	-1%
Cc1ccc(C)c(-c2nnc(NC(=O)C3=COCCO3)o2)c1	-13%	-18	?	-10	-4	/
CN(Cc1ccccc1)C(=O)c1cccc(NC(=O)Cc2ccc([N+](=O)[O-])cc2)c1	23µM*	5	15µM*	3	?	4%
Cc1[nH]nc2c1C1(CCC(c3ccccc3)CC1)C(C#N)=C(N)O2 (stereo unspecified)	?	23	-28%	-3	-14	0%
N#Cc1ccc(NC(=O)CCNC(=O)c2ccco2)cc1Cl	8%	4	-10%	-10	2	/
CC[C@@]1([C@@H]2O[C@@H]([C@H]3O[C@@](O)(CO)[C@H](C)C[C@@H]3C)C[C@@H]2C)CC[C@H]([C@]2(C)CC[C@]3(C[C@H](O)[C@@H](C)[C@@H]([C@@H](C)[C@@H](OC)[C@H](C)C(=O)O)O3)O2)O1 (stereo in doubt)	0.23µM*	/	0.21µM*	75*!	/	/
COc1cc([C@@H]2c3cc4c(cc3[C@@H](OC)[C@H]3COC(=O)[C@H]23)OCO4)cc(OC)c1O	1.2µM*	-11	1.3µM*	-15	71	1%
O=C(c1csnn1)N1CCC2(CC1)CN(Cc1ccncc1)C2	7%	/	-3%	/	/	/
CC[C@H](O)C(C[C@H](C)N(C)C)(c1ccccc1)c1ccccc1	44µM*	/	?	-7	/	/
O=C(C[n+]1ccn(CCCNP2(=O)C=C(c3ccccc3)OC(c3ccccc3)=C2)c1)c1ccccc1	?	-23	?	-10	-55*	-1%
CC1CCCC(NC(=O)COC(=O)c2cn(C)c3ccccc23)C1C (stereo unspecified)	-26%	0	-27%	0	?	-1%
C[C@@H]1CN([C@@H](C)CO)C(=O)c2c(c3ccccc3n2C)-c2ccccc2CO[C@H]1CN(C)C(=O)[C@H](C)c1ccccc1	16µM*	1	18µM*	5	-14	-10%
Cc1ccc(CN2C3CCCC2CC(NC(=O)c2ccc(F)cc2)C3)cc1 (stereo unspecified)	-9%	-88*	?	-13	-16	0%
c1ccc(-c2ccc(-c3n(-c4ccccn4)c4ccccc4[n+]3-c3ccccn3)cc2)cc1	5.8µM*	3	8.2µM*	1	-10	4%

Assay outcomes: PubChem BioAssay, National Center for Advancing Translational Sciences (NCATS)
